Ten molecules from PubChem BioAssay can be followed below.

SMILES strings stand for the structures. Where “and” joins values, the source holds several entries; their conditions need not be identical. Equal values may be shown once. Calls of active or inactive are those of the source.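 Rule for the calls, unless noted: active = inhibition at or above 50% relative to wild type and mutant plate controls; inactive = inhibition below 50%.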

A short description of assay [1]: inhibitors of TNFa-induced NFkB p65 translocation, primary screen, imaging, HUVEC, MLSMR starter and 10KST1 sets (AID 438;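 active = inhibition above 20% together with a positive visual image hit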;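 note: compound added about 3h40 before a 20 min TNFalpha stimulation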;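 for inhibition: signal is the nuclear over cytoplasmic p65 intensity ratio per well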). The settings on record: HUVEC TNFa-induced p65 nuclear translocation; cell count: measured here: nuclei count (cytotoxicity indicator), at 2.08 µM; inhibition: at 2 µM, stronger effect = higher value, 0% TNFa-plus-vehicle, 100% no-TNFa wells.
A short description of assay [2]: reduction of polyQ htt aggregates in cells – imaging, exon1htt(103Q)mCFP cells, high-content imaging, primary screen (AID 483;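 active = visual image review flags a hit and inhibition of aggregation exceeds 20%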;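 note: compound exposure lasted 3 days before fixation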;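 for nuclei count: percent of the per-plate median nuclei count of sample wells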). Conditions: exon1htt(103Q)mCFP cell line, aggregate imaging, at 2 µM; inhibition of aggregation: stronger effect = higher value; nuclei count: measured here: cell count, toxicity.
The nature of assay [3]: endothelial E-selectin expression blockers – imaging, HUVEC, immunofluorescence, MLSMR starter and 10KST1 sets, primary screen (AID 487;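 active = visually confirmed hit in the image check and inhibition above 20%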;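 for inhibition: signal is fraction of cell area covered by stained E-selectin grains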;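 for nuclei count: 100% = median nuclei count of all wells on the same plate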). Conditions: HUVEC TNFalpha-induced E-selectin immunofluorescence imaging, at 2 µM; inhibition: stronger effect = higher value; nuclei count: measured here: cell number, toxicity.
Assay [4] can be described thus: Primary imaging screen for DUSP6 inhibitors that restore phospho-Erk in transfected HeLa cells, chemical complementation (AID 609;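 active = compounds giving at least 50% inhibition in the cell-based MKP-3 phosphatase rescue imaging test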;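 for inhibition: phospho-Erk level distribution per well compared with pooled transfected vehicle control wells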). The settings on record: HeLa MKP-3 transfected, phospho-Erk imaging KS statistic, at 10 µM, cells stimulated with TPA for 15 min.
Assay [5] concerns the target Dual specificity protein phosphatase 6 (Homo sapiens) (UniProt Q16828). Described as above. The settings on record: HeLa MKP-3 transfected, phospho-Erk imaging KS statistic; at 10 µM; stronger effect = higher value; cells stimulated with TPA for 15 min.
In assay [6] the target is Voltage-gated potassium channel subunit beta-2 (Rattus norvegicus) (UniProt P62483). Nature of the assay: inhibitors of rat Kvbeta2 reductase activity – biochemical, NADPH fluorescence, primary screen (AID 622;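 active = fluorescence slope higher than the sample average by over 3 SD, cut at about -0.22 in these data, passing the limit was not always enough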;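 note: slope of raw intensity against log time taken from 70 to 1610 s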). The settings on record: recombinant KvBeta, 4-cyanobenzaldehyde reduction, at 10 µM, stronger effect = higher value.
Assay [7] shares this target. In words: enhancers of rat Kvbeta2 NADPH turnover – biochemical, NADPH fluorescence, primary screen (AID 623;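 active = NADPH fluorescence slope more negative than the mean of all samples by about 3 SD, 99.7% confidence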;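 note: fluorescence intensity change per second fitted from 20 to 320 s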). Conditions: Recombinant KvBeta, NADPH fluorescence decrease slope, 10 min; at 10 µM; stronger effect = lower value.
In assay [8] the target is Alpha-2C adrenergic receptor (Homo sapiens) (UniProt P18825). In words: compounds altering alpha2C-coupled GIRK flux – cell-based, HEK293 alpha2C/GIRK1/2, thallium flux, primary screen (AID 624;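 active = fluorescence slope after compound addition differing from the mean of all screened samples at 99.7% confidence, in either direction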;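 note: slope of fluorescence ratio to pre-addition baseline per second over 15 to 24 s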). Conditions: thallium flux BTC fluorescence, at 10 µM, actives lie on both sides.
The nature of assay [9]: inhibitors of larval lipid processing in zebrafish, primary screen, whole organism, PED6 fluorescence, gall bladder and intestine (AID 686;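 active = a full or partial loss of lipid-probe fluorescence in the fish gall bladder, intestine or both, judged by eye; inactive = no fluorescence loss, or compound toxic to the fish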;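 note: larvae 5 to 7 days old with five fish per well; signal comes from phospholipase A2 cleavage of quenched PED6 carried via bile; overnight exposure to compound and PED6 before scoring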). The settings on record: Zebrafish larvae PED6 lipid processing, fluorescence scoring; screened at 20 µM (by protocol).
Assay [10] is described as follows: loss of swimming-algae plug formation – whole organism, Chlamydomonas reinhardtii, WT vs cilia-less mutant, absorbance, 96-well, primary screen (AID 463189).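 Note: 0% = wild type cc124 cells in DMSO and 100% = ciliumless bld1 mutant cells.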 Conditions: Chlamydomonas reinhardtii gravitaxis, OD600 absorbance, 2 days; at 10 µM; stronger effect = higher value.
A short description of assay [11]: blockers of RIG-like receptor reporter activation – cell-based, Sendai virus stimulus, luciferase, 10K MLSCN set, TLR/RLR signaling modifier project, primary screen (AID 602276;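 active = inhibition at or above 50% at 10 µM; inactive = inhibition below 50%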;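 note: firefly luciferase from ISG56 promoter only with Renilla not read in this screen; 0% = Sendai virus plus DMSO and 100% = medium plus DMSO without virus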). Conditions: HEK293 RL24 IRF3 luciferase reporter, at 10 µM, stronger effect = higher value. (In general: A reporter such as luciferase makes a cellular process visible.)
The nature of assay [12]: TLR3 IRF3 reporter activation blockers – cell-based, poly I:C stimulus, luciferase, 10K MLSCN set, primary screen (AID 602277;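 active = inhibition of the reporter signal at or above 50%; inactive = inhibition below 50%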). The settings on record: HEK293-TLR3 RL24 IRF3 luciferase reporter, at 10 µM, stronger effect = higher value.
[13] abbreviates: measured here: cell density z-score.
Where [14] appears, read: measured here: nuclear c-Myc green intensity z-score.
Where [15] appears, read: measured here: nuclear pErk red intensity z-score, stronger effect = higher value.

Chain of Alpha-2C adrenergic receptor (Homo sapiens) (P18825 whole entry, looked up): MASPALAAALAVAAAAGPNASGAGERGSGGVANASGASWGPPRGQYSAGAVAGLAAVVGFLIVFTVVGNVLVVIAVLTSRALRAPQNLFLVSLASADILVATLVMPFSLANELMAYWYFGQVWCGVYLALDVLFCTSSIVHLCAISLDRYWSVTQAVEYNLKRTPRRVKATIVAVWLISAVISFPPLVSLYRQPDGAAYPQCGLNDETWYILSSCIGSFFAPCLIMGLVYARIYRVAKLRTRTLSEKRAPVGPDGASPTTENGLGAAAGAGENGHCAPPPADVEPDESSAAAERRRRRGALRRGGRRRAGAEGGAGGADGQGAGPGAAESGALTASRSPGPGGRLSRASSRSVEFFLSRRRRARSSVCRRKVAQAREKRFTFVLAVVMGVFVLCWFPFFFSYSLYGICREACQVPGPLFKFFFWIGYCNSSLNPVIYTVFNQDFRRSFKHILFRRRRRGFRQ
Chain of Dual specificity protein phosphatase 6 (Homo sapiens) (Q16828 whole entry, looked up): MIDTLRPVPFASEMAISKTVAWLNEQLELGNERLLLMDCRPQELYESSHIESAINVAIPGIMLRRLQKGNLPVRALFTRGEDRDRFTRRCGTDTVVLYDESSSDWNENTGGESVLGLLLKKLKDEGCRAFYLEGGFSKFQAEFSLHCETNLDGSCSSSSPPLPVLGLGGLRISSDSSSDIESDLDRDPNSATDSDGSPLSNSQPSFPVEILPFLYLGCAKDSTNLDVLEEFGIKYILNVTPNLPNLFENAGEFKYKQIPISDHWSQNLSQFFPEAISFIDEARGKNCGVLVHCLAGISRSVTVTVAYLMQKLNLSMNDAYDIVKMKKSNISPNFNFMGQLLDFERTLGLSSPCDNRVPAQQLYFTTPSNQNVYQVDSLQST
Chain of Voltage-gated potassium channel subunit beta-2 (Rattus norvegicus) (P62483 whole entry, looked up): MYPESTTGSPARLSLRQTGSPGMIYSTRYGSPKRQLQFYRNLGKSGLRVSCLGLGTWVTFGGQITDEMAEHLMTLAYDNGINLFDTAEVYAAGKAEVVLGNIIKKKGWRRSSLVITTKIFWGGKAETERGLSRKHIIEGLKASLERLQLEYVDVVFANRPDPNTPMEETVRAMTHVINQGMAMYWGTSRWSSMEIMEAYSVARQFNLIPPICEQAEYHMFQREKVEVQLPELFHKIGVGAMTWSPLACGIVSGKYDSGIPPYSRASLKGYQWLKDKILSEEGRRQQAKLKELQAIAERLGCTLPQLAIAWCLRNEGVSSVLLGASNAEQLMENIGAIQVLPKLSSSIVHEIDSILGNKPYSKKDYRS

As to `CCC1(c2ccccc2)C(=O)NCNC1=O`, the cell count in assay [1] stood at 647. Also, the inhibition (commonly the change of the read-out against control, counted positive when it falls) in assay [1] is 3.5% (inactive); in assay [3], -70% (inactive); in [5], 5.79% (inactive); in assay [10] it was -4.31% (inactive) and 28.8% (inactive); in [11], 17% (inactive); in assay [12] it was 30.6% (inactive). In assay [2], the inhibition of aggregation was -10.2% (inactive). In addition, the nuclei count in [2] turned out to be 103%; in [3], 129%. Besides, the z-score in assay [4] (setting [13]) is -0.87; in assay [4] (setting [14]) it was 2.71; in assay [4] (setting [15]), -0.522. Further, the fluorescence slope in assay [6] was -0.469 (inactive). For the same molecule, in [7], the NADPH fluorescence slope is -8.7e-06 (inactive). The slope in assay [8] is 0.00482 (inactive). Besides, the call in assay [9] was inactive.
In the case of `CC(=O)O[C@]1(C(C)=O)CC[C@H]2[C@@H]3C[C@H](C)C4=CC(=O)CC[C@]4(C)[C@H]3CC[C@@]21C`, the cell count in [1] is 605. Moreover, the inhibition in assay [1] is 2.3% (inactive); in assay [3] it was -47.8% (inactive); in assay [5], 12.4% (inactive); in assay [10], -2.6% (inactive); in assay [11], 8.39% (inactive); in [12] it was 46.7% (inactive). In addition, the inhibition of aggregation in assay [2] is 0.3% (inactive). Besides, the nuclei count was 94.8% in assay [2] and 119% in assay [3]. Also, the figures for the z-score in [4] (setting [13]), in assay [4] (setting [14]) and in assay [4] (setting [15]) were 1.33, -0.458 and 0.835, respectively. The fluorescence slope in assay [6] was -0.521 (inactive). Besides, the NADPH fluorescence slope in [7] was -6e-06 (inactive). In addition, the slope in assay [8] is 0.00379 (inactive). Moreover, in [9], the outcome was inactive.
Take `Cn1c(=O)c2[nH]cnc2n(C)c1=O`: the cell count in [1] turned out to be 656. The inhibition in [1] was -1.4% (inactive); in assay [3], -74.2% (inactive); in assay [5] it was 19% (inactive); in assay [10], -1.38% (inactive) and -11.3% (inactive); in assay [11] it was 6.67% (inactive); in assay [12] it was 32.1% (inactive). In addition, the inhibition of aggregation in assay [2] was 12.3% (inactive). Moreover, the nuclei count in [2] stood at 83.7%; in assay [3], 142%. Further, the z-score in assay [4] (setting [13]) was -0.0459; in [4] (setting [14]), 0.0873; in assay [4] (setting [15]) it was -0.896. Also, the fluorescence slope in assay [6] was -0.453 (inactive). Besides, the NADPH fluorescence slope in assay [7] is -2.6e-05 (inactive). Also, the slope in assay [8] is 0.00501 (inactive). Also, in assay [9], the molecule was called inactive.
With `C[C@]12CC[C@@H]3c4ccc(OC(=O)c5ccccc5)cc4CC[C@H]3[C@@H]1CC[C@@H]2O`, the cell count in assay [1] came out at 623. Further, the inhibition in assay [1] is 1.2% (inactive); in assay [3] it was -112% (inactive); in [5], -6.41% (inactive); in assay [10], 5.46% (inactive); in [11], 7.4% (inactive); in [12] it was 33.1% (inactive). Further, in assay [2], the inhibition of aggregation is -35.3% (inactive). Besides, the nuclei count turned out to be 31.5% in assay [2] and 133% in assay [3]. For the same molecule, the results for the z-score in [4] (setting [13]), in assay [4] (setting [14]) and in assay [4] (setting [15]) were -1.91, 0.276 and -1.27, respectively. For the same molecule, in assay [6], the fluorescence slope is -0.467 (inactive). The NADPH fluorescence slope in assay [7] is -8.1e-05 (inactive). In addition, the slope in assay [8] is 0.00784 (inactive). Further, in assay [9], the molecule was classed as inactive.
In the case of `c1cc2c(cc1C1=Nn3c(nnc3C3CCCCC3)SC1)OCO2`, the cell count in [1] stood at 636. Moreover, the inhibition in [1] is -0.8% (inactive); in assay [3], -52.3% (inactive); in [5] it was -6.06% (inactive); in assay [10], -5.58% (inactive); in assay [11] it was 25.1% (inactive); in [12], 31% (inactive). Further, the inhibition of aggregation in [2] was 5.8% (inactive). Besides, the results for the nuclei count in assay [2] and in assay [3] were 31.9% and 113%, respectively. Moreover, the z-score in [4] (setting [13]) is -0.24; in [4] (setting [14]), 0.613; in assay [4] (setting [15]) it was -0.0709. Moreover, the fluorescence slope in assay [6] was -0.481 (inactive). In addition, the NADPH fluorescence slope in assay [7] was -8.1e-05 (inactive). For the same molecule, the slope in [8] is 0.00571 (inactive). The result in [9] was inactive.
As for `NS(=O)(=O)c1ccc(C(=O)O)cc1`, the cell count in assay [1] is 662. Moreover, the inhibition in assay [1] is -3.9% (inactive); in [3], -60.6% (inactive); in assay [5], 31.1% (inactive); in assay [10], 24.6% (inactive); in assay [11], -11.5% (inactive); in [12], -18% (inactive). For the same molecule, the inhibition of aggregation in assay [2] is 7.9% (inactive). For the same molecule, the nuclei count in assay [2] came to 106%; in [3] it was 124%. The results for the z-score in assay [4] (setting [13]), in assay [4] (setting [14]) and in assay [4] (setting [15]) were 1.84, -0.0127 and -1.63, respectively. The fluorescence slope in assay [6] was -0.499 (inactive). For the same molecule, the NADPH fluorescence slope in [7] is 3.5e-06 (inactive). Moreover, the slope in [8] was 0.00388 (inactive). In addition, the molecule was classed as inactive in assay [9].
Take `O=C(OCC#CCSc1nnc(-c2ccccc2)o1)c1cccs1`: the cell count in assay [1] is 281. The inhibition in assay [1] was -2.4% (inactive); in [3] it was -178% (inactive); in assay [5], 3.66% (inactive); in [10] it was -3.45% (inactive); in assay [11], -0.522% (inactive); in assay [12] it was 1.31% (inactive). Besides, in assay [2], the inhibition of aggregation is 8.9% (inactive). Moreover, the results for the nuclei count in [2] and in assay [3] were 95.4% and 132%, respectively. Besides, the z-score is -0.348 in assay [4] (setting [13]), 0.84 in assay [4] (setting [14]) and 0.574 in assay [4] (setting [15]). Further, in assay [6], the fluorescence slope is -0.396 (inactive). Besides, the NADPH fluorescence slope in assay [7] was -4e-05 (inactive). In assay [8], the slope is 0.00513 (inactive). In addition, the outcome in assay [9] was inactive.
Turning to `CN(C)c1ccc(C=NCC2(O)CCOC(C)(C)C2)cc1` (stereo not given), the cell count in assay [1] was 470. Also, the inhibition in assay [1] is -13.2% (inactive); in assay [3], -145% (inactive); in assay [5], 17.5% (inactive); in assay [10], 7.69% (inactive); in assay [11], 13% (inactive); in assay [12], 13.9% (inactive). For the same molecule, the inhibition of aggregation in assay [2] is -13.7% (inactive). Besides, the nuclei count in assay [2] turned out to be 108%; in [3], 144%. The z-score was -1.86 in assay [4] (setting [13]), -0.94 in assay [4] (setting [14]) and 0.52 in assay [4] (setting [15]). The fluorescence slope in assay [6] was -0.423 (inactive). Besides, in assay [7], the NADPH fluorescence slope is -0.000132 (inactive). In addition, the slope in assay [8] was 0.00493 (inactive). Further, the outcome in assay [9] was inactive.
In the case of `C[N+](C)(C)CCOP(=O)([O-])OC[C@H](O)CO`, the cell count in assay [1] was 713. Also, the inhibition in [1] is -2.4% (inactive); in [3], -60.7% (inactive); in assay [5], 15.3% (inactive); in assay [10] it was 27.2% (inactive); in assay [11], -4.92% (inactive); in assay [12], -2.18% (inactive). Besides, the inhibition of aggregation in assay [2] is -22.9% (inactive). The nuclei count in assay [2] was 105%; in assay [3] it was 109%. For the same molecule, the results for the z-score in [4] (setting [13]), in [4] (setting [14]) and in assay [4] (setting [15]) were 0.542, 0.427 and -0.871, respectively. In [6], the fluorescence slope is -0.472 (inactive). Further, the NADPH fluorescence slope in assay [7] was -5.7e-05 (inactive). Moreover, the slope in assay [8] was 0.00513 (inactive). Also, the result in [9] was inactive.
For the molecule `Cc1ccc(C)c(OCCCC(C)(C)C(=O)O)c1`, the cell count in assay [1] is 624. Besides, the inhibition in [1] is -1.4% (inactive); in assay [3], -52.3% (inactive); in [5] it was 7.39% (inactive); in assay [10] it was 36% (inactive); in [11], 17.7% (inactive); in assay [12], 39.7% (inactive). For the same molecule, the inhibition of aggregation in assay [2] was 26.1% (inactive). The nuclei count in assay [2] amounted to 107%; in [3], 122%. Besides, the z-score in assay [4] (setting [13]) amounted to 0.389; in [4] (setting [14]), 0.0218; in assay [4] (setting [15]), 0.246. Further, the fluorescence slope in [6] is -0.536 (inactive). For the same molecule, in assay [7], the NADPH fluorescence slope was -3.5e-05 (inactive). The slope in assay [8] was 0.00591 (inactive). Also, in assay [9], the call was inactive.
